Laboratory results from PubChem BioAssay (Tox21).
Records with an inconclusive call do not appear. Entries that show only a call come without a potency. Activity calls are given as the source filed them. Calls follow the shape of the dose curve; as a rule, active = well fitted cell-killing curve with a large enough effect in the repeat runs; inconclusive = weak or mixed curves, or effect the other way; inactive = flat fitted curve, though single readings scatter.

Assay: cAMP Responsive Elements (CRE) small molecule agonists, cell-based qHTS assay: qHTS cell viability counter screen (AID 2060914);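 also: viability read after 3 h of compound exposure; nearly all actives have a fitted effect of over 50% in size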
Conditions: CRE-bla HEK293T viability, CellTiter-Glo luminescence, 5 h; series mostly up to 92.4 µM
Excerpt: National Center for Advancing Translational Sciences [NCATS]
Division of Preclinical Innovation [DPI]
U.S. Environmental Protection Agency [EPA]
National Institutes of Environmental Health Sciences [NIEHS]
National Toxicology Program [NTP]
U.S. Food and Drug Administration [FDA]
CREB (cyclic-AMP Responsive Element Binding Protein) is a cellular transcription factor. It binds to certain DNA sequences called cAMP Responsive Elements (CRE) and regulates the transcription of the genes. […] This cell line can be used to find agonists/antagonists of the cyclic AMP signaling pathway. The activation of the report gene under culture conditions can be detected by fluorescence intensity. This cell line has been used to screen the Tox21 10K compound library to identify agonists that induce oxidative stress. The cytotoxicity of the Tox21 compound library against the CRE-bla cell line was tested in parallel by measuring the cell viability using CellTiter-Glo assay (Promega, Madison, WI) in the same wells.
Tox21 Assay Protocol Summary:
CRE-bla Hek 293T cells were suspended in assay medium (DMEM containing 10% dialyzed FBS, 0.1 mM NEAA, 1 mM sodium pyruvate and 25 mM HEPES) and dispensed at 2,000 cells/5 uL /well into 1536-well black wall/clear bottom plates using a Multidrop Combi (ThermoFisher Scientific, Waltham, MA) dispenser. After the assay plates were incubated at 37 C/5% CO2 for 18 hrs, 23 nL of compounds dissolved in DMSO, positive controls or DMSO only was transferred to the assay plate by a pintool workstation (Kalypsys, San Diego, CA). After the plates were incubated at 37 C/5% CO2 for 3 hrs, 1 uL of LiveBLAzer B/G FRET substrate (Invitrogen, Carlsbad, CA) was added to each well using Bioraptr Flying Reagent Dispenser (FRD, Aurora Discovery, San Diego, CA). The plates were incubated at room temperature for 2 h, then fluorescence intensities were measured using an Envision plate reader (PerkinElmer, Shelton, CT) at Excitation 405nm, Emission 460nm and 530nm. The % activity was determined from the ratio of 460nm/530nm. For cell viability readout that measures cytotoxicity, 4 uL /well of CellTiter-Glo reagent was added into the assay plates using Bioraptr FRD. After 30 min incubation at room temperature, the luminescence intensity in the assay plates was measured using a ViewLux (PerkinElmer, Shelton, CT) plate reader.
Potency is read from the fitted curve at half-maximal effect.

SMILES	Potency	activity change, negative = cytotoxicity
CCCCCCCCCCCCSC	inactive	
Cc1ccc(C(N)=O)cc1N	inactive	
CC1=CCC(C(C)(C)O)CC1 (stereo not given)	inactive	
CCOC(=O)CCC(=O)OCC	inactive	
O=C(O)c1ccccc1-n1cc(C(=O)O)c(=O)c2cc(Nc3c(F)cc(F)cc3Cl)c(Cl)cc21	inactive	
Cc1ccc(O)cc1	inactive	
C=C1C[C@@]23CC[C@H]4[C@@](C)(CCC[C@@]4(C)C(=O)O[C@@H]4O[C@H](CO)[C@@H](O)[C@H](O)[C@H]4O)[C@@H]2CC[C@]1(O[C@@H]1O[C@H](CO)[C@@H](O)[C@H](O[C@@H]2O[C@H](CO)[C@@H](O)[C@H](O)[C@H]2O)[C@H]1O[C@@H]1O[C@H](CO)[C@@H](O)[C@H](O)[C@H]1O)C3	inactive	
O=C1c2ccccc2CCc2ccccc21	inactive	
COC(=O)C1=C(C)NC(C)=C(C(=O)OCCc2ccc(N3CCN(C(c4ccccc4)c4ccccc4)CC3)cc2)C1c1cccc([N+](=O)[O-])c1 (stereo not given)	inactive	
Nc1cc([N+](=O)[O-])ccc1C(=O)O	inactive	
CC(=O)N1CCN(c2ccc(OC[C@H]3CO[C@](Cn4ccnc4)(c4ccc(Cl)cc4Cl)O3)cc2)CC1	68.6 µM (active)	
CCC(Cl)C(Cl)C(Cl)CC(Cl)C(Cl)C(C)Cl (stereo not given)	inactive	
COc1ccccc1NC(=O)CC(C)=O	inactive	
CCC1C(=O)OCC1Cc1cncn1C (stereo not given)	inactive	
C#CCN(C)Cc1ccccc1	inactive	
C=CC(=O)[O-].C=CC(=O)[O-].[Zn+2]	inactive	
CCn1nc(C)c2c1C(=O)NCC(c1ccc(O)cc1)=N2	inactive	
Cc1occc1SSc1ccoc1C	inactive	
Cc1ccc2c(c1)CCCN2	inactive	
CSc1ccc(/C=C2/C(C)=C(CC(=O)O)c3cc(F)ccc32)cc1	inactive	

SMILES	Potency	activity change, negative = cytotoxicity
CCn1cc(C(=O)O)c(=O)c2ccc(C)nc21	inactive	
CCCCC(CC)COC(=O)CCCCCCCC(=O)OCC(CC)CCCC (stereo not given)	inactive	
Cn1c(=O)[nH]c2ncn(C)c2c1=O	inactive	
CCCCCCCCCCOC(C)=O	inactive	
CC(=O)Nc1ccc(C(=O)CCl)cc1	inactive	
C=C1CC[C@H](O)CC1=C/C=C1\CCC[C@]2(C)[C@@H]([C@H](C)/C=C/[C@H](C)C(C)C)CC[C@@H]12	inactive	
CC(C(=O)O)c1ccc(-c2ccccc2)c(F)c1 (stereo not given)	inactive	
O=C(O)CCCl	inactive	
Cc1cccc(C)c1OCC(C)N (stereo not given)	inactive	
SCCc1cnccn1	inactive	
CC[C@H]1OC(=O)[C@H](C)[C@@H](O[C@H]2C[C@@](C)(OC)[C@@H](O)[C@H](C)O2)[C@H](C)[C@@H](O[C@@H]2O[C@H](C)C[C@H](N(C)C)[C@H]2O)[C@](C)(O)C[C@@H](C)/C(=N\OCOCCOC)[C@H](C)[C@@H](O)[C@]1(C)O	36 µM (active)	
CC(C)(C)C1CCCCC1=O (stereo not given)	inactive	
CC1=CC[C@@]23C[C@@H]1C(C)(C)[C@@H]2CC[C@H]3C	inactive	
CCCCN1C=CN(C)C1		2.49% [at 18.9 µM] (inactive)
O=S(=O)(O)c1ccc(N=Nc2c(O)ccc3ccccc23)cc1	inactive	
CCCCCCCCCCCCCCCCN(C)C		-12.8% [at 8.39 µM] (inactive)
C[N+](C)(CCOc1ccccc1)Cc1cccs1	inactive	
CC1CNCC(C)O1 (stereo not given)	inactive	
CCc1ccc(Br)cc1	inactive	
CCCCS(=O)(=O)N[C@@H](Cc1ccc(OCCCCC2CCNCC2)cc1)C(=O)O	inactive	
